The results in this text go back to PubChem BioAssay (NCATS).

Assay [1] is described as follows: qHTS for Inhibitors of Plasmodium falciparum (DD2) proliferation (AID 504314). Further: potency means the concentration at half of the fitted maximal effect.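 On activity, negative = inhibition: parasite DNA measured by SYBR Green fluorescence after red cell lysis; plate controls were DMSO vehicle for no effect and artemisinin wells for full effect.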 The method, boiled down:
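Erythrocytes infected with P. falciparum Dd2 (0.3% parasitemia, 2.5% hematocrit) exposed to compound 72 h at 37C, 5% CO2. Parasite DNA quantified by SYBR Green fluorescence after saponin/Triton lysis overnight; normalized to 0.29 uM artemisinin and DMSO.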

Assay [2] is described as follows: qHTS for Inhibitors of Plasmodium falciparum (GB4) proliferation (AID 504315). Further: nearly all actives have a fitted effect of over 50% in size. Further: potency means the concentration at half of the fitted maximal effect. An outline of the steps: (§1)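 Erythrocytes infected with P. falciparum line (0.3% parasitemia, 2.5% hematocrit final) incubated with compounds 72 h at 37 °C, 5% CO2; SYBR Green lysis buffer added, fluorescence read next day. Normalized to 0.29 uM artemisinin and DMSO.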
(Quantitative high-throughput screening tests each substance at several concentrations.)

Assay [3] is described as follows: qHTS for Inhibitors of Plasmodium falciparum (7G8) proliferation (AID 504316). Further: nearly all actives have a fitted effect of over 65% in size. Further: potency means the concentration at half of the fitted maximal effect. The method, boiled down: as §1
The nature of assay [4]: qHTS for Inhibitors of Plasmodium falciparum (HB3) proliferation (AID 504318). Further: nearly all actives have a fitted effect of over 60% in size. Further: potency means the concentration at half of the fitted maximal effect. An outline of the steps:
as §1

Assay [5] in a line: qHTS for Inhibitors of Plasmodium falciparum (CP250) proliferation (AID 504320).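 Further: plate controls were DMSO vehicle for no effect and 0.29 µM artemisinin control for full effect.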 An outline of the steps: as §1
Assay [6] addresses Atrial natriuretic peptide receptor 1 (Homo sapiens) (UniProt P16066). Description: Natriuretic polypeptide receptor (hNpr1) antagonism - Pilot CMLD screen (AID 1347052; calls by dose curve;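 further: HEK293 cells with hNpr1 stimulated by hNppA peptide at 0.1 nM; cGMP level read as GloSensor luciferase luminescence after agonist stimulation; series mostly up to about 9.2 µM; on the % scale 0 is the no-effect control and ±100 the full control effect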).

Inconclusive results are not listed. A number with no mark means an inactive call. The source made the active and inactive calls. Unless noted, the call rests on the fitted dose curve; in most records, active means well fitted curve in the direction sought with a large enough effect; inconclusive means small, poorly fitted or top-dose-only effect, or another doubt; inactive means no such curve, though single readings can be large; an effect the other way counts as inactive or inconclusive.

Chain of Atrial natriuretic peptide receptor 1 (Homo sapiens) (P16066 whole entry, looked up): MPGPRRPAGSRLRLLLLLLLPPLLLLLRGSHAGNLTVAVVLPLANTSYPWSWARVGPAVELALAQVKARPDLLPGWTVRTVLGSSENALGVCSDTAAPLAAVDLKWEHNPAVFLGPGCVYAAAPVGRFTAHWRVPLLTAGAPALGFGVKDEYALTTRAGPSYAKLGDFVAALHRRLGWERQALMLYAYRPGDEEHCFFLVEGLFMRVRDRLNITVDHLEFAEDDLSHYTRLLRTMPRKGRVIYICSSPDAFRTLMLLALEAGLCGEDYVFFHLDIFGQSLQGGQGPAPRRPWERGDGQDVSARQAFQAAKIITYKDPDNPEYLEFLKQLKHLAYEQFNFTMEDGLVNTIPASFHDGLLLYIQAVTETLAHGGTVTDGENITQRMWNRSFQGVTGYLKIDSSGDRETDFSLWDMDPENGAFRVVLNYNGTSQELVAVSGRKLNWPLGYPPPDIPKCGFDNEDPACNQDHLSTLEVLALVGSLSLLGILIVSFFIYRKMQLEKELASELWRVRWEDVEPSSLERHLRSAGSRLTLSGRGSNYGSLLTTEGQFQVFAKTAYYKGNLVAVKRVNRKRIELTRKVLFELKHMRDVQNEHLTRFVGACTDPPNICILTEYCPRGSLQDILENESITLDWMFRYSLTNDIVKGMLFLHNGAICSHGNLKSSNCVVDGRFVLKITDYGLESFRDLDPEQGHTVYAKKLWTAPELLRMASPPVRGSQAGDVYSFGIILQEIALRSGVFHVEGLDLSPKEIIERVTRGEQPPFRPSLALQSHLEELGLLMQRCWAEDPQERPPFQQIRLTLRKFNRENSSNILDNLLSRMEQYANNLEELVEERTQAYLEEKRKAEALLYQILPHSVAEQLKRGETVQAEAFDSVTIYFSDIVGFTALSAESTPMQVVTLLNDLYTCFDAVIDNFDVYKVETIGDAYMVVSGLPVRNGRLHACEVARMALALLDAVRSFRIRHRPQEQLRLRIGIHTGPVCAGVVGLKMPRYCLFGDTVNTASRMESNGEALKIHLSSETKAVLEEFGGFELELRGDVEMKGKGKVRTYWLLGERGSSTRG

Regarding `COC(=O)CC=C[C@@H](C)[C@@H](C=NO[C@@H](C)c1cn([C@H](CO)Cc2ccccc2)nn1)NS(=O)(=O)c1ccc(C)cc1`, the Potency result in assay [1], in assay [2], in assay [3], in assay [4], in assay [5] and in assay [6] was “inactive” throughout.

As to `COC(=O)CC=C[C@@H](C)[C@@H](Cc1ccccc1Br)OC`, the Potency entry in assay [1], in assay [2], in assay [3], in assay [4], in assay [5] and in assay [6] was “inactive” throughout.

For the compound `CCOC(=O)C1(C(=O)OCC)Cc2ccc(C(C)=O)cc2C1`, the Potency entry in assay [1], in assay [2], in assay [3], in assay [4], in assay [5] and in assay [6] was “inactive” throughout.

Consider `OC[C@H]1O[C@H](c2ccccc2)C=C[C@H]1OCc1cccc(Br)c1`, for which the Potency result in assay [1], in assay [2], in assay [3], in assay [4], in assay [5] and in assay [6] was “inactive” in each case.

`CO[C@H](C1CCCCC1)[C@H](C)C=CCC(=O)OCCCc1ccccc1`: the Potency result in assay [1], in assay [2], in assay [3], in assay [4], in assay [5] and in assay [6] was “inactive” in each case.

`OC[C@H]1O[C@H](C#Cc2ccccc2)C=C[C@H]1O`: the Potency entry in assay [1], in assay [2], in assay [3], in assay [4], in assay [5] and in assay [6] was “inactive” each time.

On to `Cc1cccc(C)c1Nc1oc(-c2ccccc2)nc1C(C)(C)C`, for which the Potency result in assay [1], in assay [2], in assay [3], in assay [4], in assay [5] and in assay [6] was “inactive” each time.

In the case of `COC(=O)C(C(C)=O)C1c2ccccc2C=C(C)N1C(=O)OC` (stereo unspecified), the activity, negative = inhibition in assay [1] is -3.36% [at 1.12 µM]. The Potency result in assay [2], in assay [3], in assay [4], in assay [5] and in assay [6] was “inactive” in each case.

Take `C=CCOC(=O)N[C@@H](c1coc2ccccc2c1=O)[C@@H](C)C=CCC(=O)OC`: the Potency entry in assay [1], in assay [2], in assay [3], in assay [4], in assay [5] and in assay [6] was “inactive” in each case.

With `CCCCn1c(C)cc2c(c1=O)[C@H]1O[C@](c3ccsc3)(Cc3cc(OC)c(OC)cc31)O2`, the Potency result in assay [1], in assay [2], in assay [3], in assay [4], in assay [5] and in assay [6] was “inactive” throughout.

Consider `COC(=O)C1=C(C)N(CC2CC2)C(=O)NC1c1ccccc1` (stereo unspecified), for which the Potency result in assay [1], in assay [2], in assay [3], in assay [4], in assay [5] and in assay [6] was “inactive” in each case.

`COc1ccc(C2=CC3=C(Br)C(=O)C(C)(OC(=O)c4ccc(Cl)nc4)C(=O)C3=CO2)cc1` (stereo unspecified): the Potency result in assay [1], in assay [2], in assay [3], in assay [4], in assay [5] and in assay [6] was “inactive” throughout.

`CC(=O)OC[C@H]1O[C@H](C#CC2=CCCCC2)C=C[C@H]1OC(C)=O`: the Potency entry in assay [1], in assay [2], in assay [3], in assay [4], in assay [5] and in assay [6] was “inactive” in each case.

With `CCOC(=O)CN1C(=O)NC(c2cccs2)C(C(=O)OC)=C1C` (stereo unspecified), the Potency result in assay [1], in assay [2], in assay [3], in assay [4], in assay [5] and in assay [6] was “inactive” each time.

Consider `C=CCN1C(=O)[C@]2(OCCC=C[C@H]2C)c2ccccc21`, for which the Potency entry in assay [1], in assay [2], in assay [3], in assay [4], in assay [5] and in assay [6] was “inactive” each time.

On to `C=C(C)C(O)C=CC=Cc1ccccc1` (stereo unspecified), for which the Potency entry in assay [1], in assay [2], in assay [3], in assay [4], in assay [5] and in assay [6] was “inactive” each time.

With `CCOC(=O)C1=CN(CCCc2cn(Cc3ccccc3)nn2)C(=O)NC1c1ccccc1` (stereo unspecified), the Potency result in assay [1], in assay [2], in assay [3], in assay [4], in assay [5] and in assay [6] was “inactive” throughout.

As to `CC(=O)OC[C@H]1O[C@H](CC=NO[C@@H](C)c2cn([C@H](CO)Cc3ccccc3)nn2)C=C[C@@H]1OC(C)=O`, the Potency entry in assay [1], in assay [2], in assay [3], in assay [4], in assay [5] and in assay [6] was “inactive” each time.

As for `CC(=O)OC[C@H]1O[C@H](CC=NOC[C@@H](C)[C@H](OCc2ccccc2)C(C)C)C=C[C@@H]1OC(C)=O`, the Potency entry in assay [1], in assay [2], in assay [3], in assay [4], in assay [5] and in assay [6] was “inactive” each time.

For `COc1ccc(COC(=O)NN=C2C[C@@H](O)[C@@H](O)[C@@H]3[C@H]4C(=O)N(c5ccc(F)cc5F)C(=O)[C@@H]4CC[C@H]23)cc1`, the Potency entry in assay [1], in assay [2], in assay [3], in assay [4], in assay [5] and in assay [6] was “inactive” throughout.

With `COc1ccc(-c2nc3c(c4c2C[C@H](c2ccccc2)OC4)CN(S(=O)(=O)c2ccc(Cl)c4nonc24)CC3)c(C)c1`, the Potency result in assay [1], in assay [2], in assay [3], in assay [4], in assay [5] and in assay [6] was “inactive” in each case.

As to `COc1cc2c(cc1OC)[C@@H]1O[C@](CCCCN3C(=O)c4ccccc4C3=O)(C2)OC2=C1C(=O)c1ccccc1C2=O`, the Potency in assay [1] is 1340 nM (active); in assay [2], 1510 nM (active); in assay [3] it was 1510 nM (active); in assay [4], 1510 nM (active). Moreover, the Potency result in assay [5] and in assay [6] was “inactive” each time.

With `O=C(Oc1ccccc1)[C@H]1O[C@H]1c1ccccc1`, the Potency result in assay [1], in assay [2], in assay [3], in assay [4], in assay [5] and in assay [6] was “inactive” each time.

As to `CC(=O)[C@H]1[C@H](CCc2ccccc2)NC(=O)N(Cc2ccccc2)[C@@H]1C`, the Potency entry in assay [1], in assay [2], in assay [3], in assay [4], in assay [5] and in assay [6] was “inactive” throughout.

On to `OC[C@H]1O[C@H](C#Cc2ccc(F)cc2F)C=C[C@H]1O`, for which the Potency result in assay [1], in assay [2], in assay [3], in assay [4], in assay [5] and in assay [6] was “inactive” throughout.

For `COC(=O)C1=C(C)N(Cc2ccccc2)C(=O)NC1c1cccc(F)c1` (stereo unspecified), the Potency entry in assay [1], in assay [2], in assay [3], in assay [4], in assay [5] and in assay [6] was “inactive” in each case.
